# Screening results: PubChem BioAssay, National Center for Advancing Translational Sciences (NCATS)
# Hits are enriched below; roughly 19% of the tested compounds scored in any of these assays.
# HT1080 IDH1KD tx: qHTS for induction of synthetic lethality in tumor cells producing 2HG: qHTS for the HT-1080-IDH1KD cell line; HT-1080 IDH1 knockdown viability, ATP luminescence, 48 h; Potency, µM (series often up to 46.1 µM), hits mostly cytotoxic; actives 2% (n = 360,000)
#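 Viability of IDH1-knockdown HT-1080 fibrosarcoma cells was assessed by CellTiter-Glo after 48 h at 37 °C with titrated compound; concentration-effect curves were classified by fit quality and response size.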
# TDP1 cell CPT: qHTS for Inhibitors of human tyrosyl-DNA phosphodiesterase 1 (TDP1): qHTS in cells in presence of CPT. chicken DT40 Tdp1-/-;hTDP1 cells + 20 nM CPT, ATP luminescence, 48 h. Potency, µM (series often up to 46.2 µM), actives largely listed as inhibitors. actives 12% (n = 420,000). AID 686979, 2013; further: nearly all actives have a fitted effect of over 55% in size
#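 Chicken DT40 Tdp1-/- cells stably complemented with human TDP1 were seeded at 400 cells/well in medium containing 20 nM camptothecin, exposed to pin-transferred compounds, and grown at 37 °C for at least 48 hr. Viability was read as ATP luminescence.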
# HT1080-NT tox: qHTS for induction of synthetic lethality in tumor cells producing 2HG: qHTS for the HT-1080-NT fibrosarcoma cell line | HT-1080-NT fibrosarcoma viability, CellTiter-Glo ATP luminescence, 48 h | Potency, µM (top dose mostly 46.1 µM), most hits filed as cytotoxic | actives 1.6% (n = 360,000);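 further: NT is the 2HG producing partner of a matched IDH1 knockdown line; nearly all actives have a fitted effect of over 55% in size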
#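 Luminescent CellTiter-Glo readout after 48 hours of compound exposure at 37 degrees C defined viability of HT-1080-NT cells. Activity was normalized to DMSO wells and cell-free media wells; concentration-response curves were fitted and assigned curve classes.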
# IL-1B inflam inh: qHTS for Inhibitors of Inflammasome Signaling: IL-1-beta AlphaLISA Primary Screen; THP-1 LPS/ATP IL-1B secretion, AlphaLISA, 16 h; stronger effect = lower value; activity change, % at 57.5 µM; actives 4.7% (n = 360,000); in the data active means activity change below about -50%; inconclusive means mostly about -30% to -49%
#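 THP-1 cells pretreated 1 hr with compounds (up to 57.5 uM final), then stimulated with LPS (250 ng/mL final) plus ATP (1.25 mM final); secreted IL-1B measured by AlphaLISA after 16 hr, decreased signal indicating inhibition.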
# ELG1 repair inh: qHTS screen for small molecules that inhibit ELG1-dependent DNA repair in human embryonic kidney (HEK293T) cells expressing luciferase-tagged ELG1; HEK293T ELG1-luciferase reporter, luminescence, 16 h; DNA damage induced by 5-fluorouridine; Potency, µM (titrated, usually from 46.1 µM), hits mostly inhibitors; actives 2.3% (n = 330,000); AID 504467, 2011; further: nearly all actives have a fitted effect of over 55% in size
#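 HEK293T cells expressing luciferase-tagged ELG1 (2,000/well) received 5-Fluorouridine plus compound or DMSO for 16 hr at 37 °C. Luciferase was read by ONE-Glo luminescence after 30 min at room temperature.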
# TDP1 cell noCPT: qHTS for Inhibitors of human tyrosyl-DNA phosphodiesterase 1 (TDP1): qHTS in cells in absence of CPT; DT40 Tdp1-/- hTDP1 cells, no CPT, ATP luminescence, 48 h; Potency, µM (top dose mostly 46.2 µM), usual class: inhibitors; actives 15% (n = 420,000); AID 686978, 2013; further: nearly all actives have a fitted effect of over 55% in size
#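 No-CPT arm: Tdp1-/-;hTDP1 DT40 cells (400/well) plus compounds, incubated ≥48 hr at 37 °C. Readout CellTiter-Glo luminescence.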
# Numbers stand for hits; - = inactive; ? = inconclusive; . = no result given; [ ] = remark or other dose. Unless noted, the call rests on the fitted dose curve; in most records, active means well fitted curve in the direction sought with a large enough effect; inconclusive means small, poorly fitted or top-dose-only effect, or another doubt; inactive means no such curve, though single readings can be large; an effect the other way counts as inactive or inconclusive.
SMILES,HT1080 IDH1KD tx,TDP1 cell CPT,HT1080-NT tox,IL-1B inflam inh,ELG1 repair inh,TDP1 cell noCPT
Cc1noc(C)c1C(=O)OCC(=O)Nc1ccccc1Oc1ccccc1,-,?,-,-,-,-
CCN(CC)CCCN(C(=O)c1ccco1)c1nc(-c2ccc(Cl)cc2)cs1,15µM,?,23µM,-67,-,?
COc1ccc2nc(Nc3nc(CSc4ccc(C)cc4)cc(=O)[nH]3)nc(C)c2c1,-,?,-,-,?,18µM
NC(=NCCc1c[nH]c2ccccc12)NS(=O)(=O)c1ccc2ccccc2c1,-,4.6µM,-,?,-,5.2µM
Cc1ccc2c(-c3csc(N)n3)c[nH]c2c1,.,.,.,.,-,.
O=C(COc1coc(CN2CCN(c3cccc(Cl)c3)CC2)cc1=O)NC1CCCC1,-,?,-,-,-,15µM
COc1cc(CNC(=O)c2ccc3nc(CCc4ccccc4)oc3c2)cc(OC)c1OC,.,20.6µM,.,.,.,20.6µM
c1ccc(CN2CC[C@@H](Nc3nccn4ccnc34)C2)cc1,-,?,-,-,.,-
CCc1ccc(C(=O)c2cn(CC(=O)Nc3ccc(OC)cc3)c3cc4c(cc3c2=O)OCO4)cc1,.,-,.,.,.,-
Cc1ccc(NC(=O)Nc2c(Cl)cccc2Cl)cn1,-,?,-,-,?,10µM
CCOC(=O)c1cc(-c2ccc(F)cc2)n(CCC(=O)Nc2cc(OC)cc(OC)c2)c1C,.,15µM,.,.,.,16µM
O=C(O)c1ccc(/C=N/NC(=O)c2ccc3c(c2)OCCO3)cc1,-,-,-,-,?,-
CN(C)c1ccc(P(=O)(OC2CCCCC2)C(O)c2cccnc2)cc1 (configuration not stated),-,-,-,-,-,-
Cc1noc(NS(=O)(=O)c2ccc(NC(=O)c3ccccc3NS(=O)(=O)c3ccc(F)cc3)cc2)c1C,-,-,-,-,-,-
COc1ccccc1-c1cnc(C(O)c2cc(C)c(OC)c(C)c2)[nH]1 (configuration not stated),?,23.1µM,?,-,.,23.1µM
CCN1c2ccccc2-c2nc3ccccc3n2C1c1ccco1 (configuration not stated),-,20.6µM,-,-,-,16.4µM
O=C(Nc1cccc(S(=O)(=O)NC2=NCCC2)c1)c1ccccc1,-,-,-,-,-,?
Cc1[nH]c2ccccc2c1CCN(Cc1cccs1)C(=S)Nc1ccccc1,-,?,-,-,?,?
N#C/C(=C\c1c(Oc2ccccc2F)nc2ccccn2c1=O)C(=O)NC1CCS(=O)(=O)C1 (configuration not stated),-,-,-,?,-,?
N#Cc1ccccc1NC(=O)COC(=O)CN1C(=O)C2CCCCC2C1=O (configuration not stated),-,?,-,-,-,?
COc1ccc2nc(C)[nH]c(=O)c2c1,-,-,-,-,-,-
CCC(=O)Nc1cc(NC(=O)CSc2ncc(-c3ccc(F)cc3)n2Cc2ccco2)ccc1C,-,-,-,?,?,-
O=C(COC(=O)[C@@H]1CCCN1C(=O)c1cccs1)Nc1cccc(Cl)c1,-,-,-,-,-,-
Cc1csc2c(N3CCC(C(=O)O)CC3)ncnc12,-,-,-,-,?,-
COc1ccccc1NC(=S)NCCc1c[nH]c2ccccc12,-,14.6µM,-,-,-,18.4µM
SMILES,HT1080 IDH1KD tx,TDP1 cell CPT,HT1080-NT tox,IL-1B inflam inh,ELG1 repair inh,TDP1 cell noCPT
O=C(NOC(=O)c1c(F)cccc1Cl)c1ccc(Cl)c(Cl)c1,-,-,-,-,?,-
Cc1cc(C(=O)NNC(=S)NC2CCCCC2)cs1,-,?,-,-,?,?
C[n+]1c(/C=C/c2ccnc3ccccc23)cc(/C=C/c2ccnc3ccccc23)c2ccccc21,.,5µM,.,.,.,2.5µM
COc1ccc(NC(=O)C2CC23CCN(Cc2cccc4ncccc24)CC3)cc1Cl (configuration not stated),.,-,.,.,.,?
O=C(c1ccccc1)c1ccc2nc(-c3ccc(NC(=O)c4ccccc4F)cc3)[nH]c2c1,?,3.7µM,?,-,-,3.3µM
CC(=O)c1ccc(N2CCN(S(=O)(=O)c3cn(C)c(C)n3)CC2)cc1,-,-,-,-,-,-
CN(C)c1ccc(C(C[N+](=O)[O-])c2c(N)n(C)c(=O)n(C)c2=O)c(F)c1C#N (configuration not stated),?,2.3µM,?,-63,-,2.1µM
O=C(Nc1ccc2nc3n(c(=O)c2c1)CCCC3)c1cccc(F)c1,-,-,-,-,?,-
CCCN(CCC)C(=O)CSc1nc2n[nH]c(C)c2c(=N)n1-c1ccc(OCC)cc1,?,?,-,-,?,?
Cc1ccc2nc(NC(=O)Cc3cccs3)sc2c1,?,?,-[9.24 µM],-,?,-
CN(C)C(=O)CNc1ccn2nc(-c3cccc(Cl)c3)cc2n1,-,23µM,-,-,.,18µM
CC(C)NC(=O)Cn1c(=O)nc(-c2ccccc2F)c2cc(Cl)ccc21,.,-,.,.,.,7.31µM
COc1ccc(O)cc1CN1CCN(c2ncc(Cc3ccccc3)cn2)CC1,?,23.1µM,?,-,.,16.4µM
CCC(CO)Oc1cc(NCc2cccc(C)c2)c2ncn(C(C)C)c2c1 (configuration not stated),-,20.6µM,-,-,?,?
c1ccc(-c2nc(-c3ccncc3)no2)cc1,-,-,-,-,.,-
COc1ccccc1OCCCOc1ccc(/C=C2\SC(=O)NC2=O)cc1OC,?,16µM,-,-,-,13µM
O=C(CCN1CCN(c2ccccc2)CC1)NNC(=O)c1ccccc1,-,-,-,-,.,-
O=C(CCl)N1c2ccccc2SCC1c1ccccc1 (configuration not stated),5.8µM,2.59µM,4.61µM,-105.0,?,3.26µM
